# Measured values published in PubChem BioAssay AID686979 (National Center for Advancing Translational Sciences (NCATS), 2013).
# Screen size: about 420,000 compounds; about 50,000 (12%) were called active. Roughly 26% stayed inconclusive and do not appear here. For the sample, actives were picked, then their nearest neighbours and some compounds at random. Values without a mark were called inactive. Calls come from the whole dose curve; as a rule, active = well fitted inhibition curve with a large enough effect; inconclusive = small, poorly fitted or top-dose-only effect; inactive = flat fitted curve, though single readings scatter.
# Experiment: qHTS for Inhibitors of human tyrosyl-DNA phosphodiesterase 1 (TDP1): qHTS in cells in presence of CPT; note: nearly all actives have a fitted effect of over 55% in size
# Settings: chicken DT40 Tdp1-/-;hTDP1 cells + 20 nM CPT, ATP luminescence, 48 h; series mostly up to 46.2 µM; activity change, negative = growth inhibition: at the top concentration
# Method in brief: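 Chicken DT40 Tdp1-/- cells complemented with human TDP1, 400 cells/well, exposed to compounds plus 20 nM camptothecin for at least 48 h at 37 C; viability read as ATP content by CellTiter-Glo luminescence.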
# % is set by controls: 0 for no effect and ±100 for the full control effect; potency is the fitted concentration of half-maximal effect.
Structure (SMILES),"activity change, negative = growth inhibition",Potency
COC(=O)c1ccc(COC(=O)c2cnc(Cl)c(Cl)c2)cc1,4.07%,–
CN(C)N=Nc1ccc2nc[nH]c2c1,-13.5%,–
COc1ccc(Cl)cc1NS(=O)(=O)c1cccc(C(=O)NC2CCC(O)CC2)c1 (stereo unspecified),1.8%,–
COc1ccc(C2=NN(C(=O)CCC(=O)O)C(c3cccs3)C2)cc1OC (stereo unspecified),16%,–
CC(C#N)OC(=O)c1cccnc1SCC(=O)Nc1ccc2c(c1)OCO2 (stereo unspecified),14.5%,–
CCC(=O)c1ccc(OC(=O)/C=C/c2cc(OC)c(OC)c(OC)c2)cc1,2.38%,–
O=C(Cn1ncn2nc(-c3cccs3)cc2c1=O)NCc1cccc(Br)c1,-20.4%,–
O=C(Nc1ccc(Br)cn1)c1ccc([N+](=O)[O-])cc1Cl,-29.8%,–
Cc1ccc(NS(=O)(=O)c2ccc(F)cc2)nc1,-7.37%,–
CCN(CC)C(=O)COc1coc(CN2CCN(Cc3ccccc3)CC2)cc1=O,–,inactive
N#CCCN(C(=S)Nc1ccc(Cl)c(Cl)c1)C1CCCCC1,-10.7%,–
CC(=O)c1ccc(NC(=O)COc2ccccc2-c2nc(-c3ccccc3)no2)cc1,4.35%,–
O=C(C1=C[C@H](c2coc3ccccc3c2=O)C[C@H](OCc2ccc(CO)cc2)O1)N1CCOCC1,-21.8%,–
O=C(Nc1c[nH]c(=O)[nH]c1=O)OCc1ccccc1,-14.3%,–
CC(C)C[C@H](NC(=O)N1CCn2c1nc1ccccc12)C(=O)NC1CC1,-19.7%,–
Oc1ccc(Br)cc1C=Nc1ccc2[nH]ncc2c1,-6.55%,–
CC(=O)c1ccc(F)c(-c2cc(C)cc3c2OC(CNC(=O)Cc2c[nH]c4ccccc24)C3)c1 (stereo unspecified),11.9% [at 9.04 µM],–
Cc1cccc(N2CCN(C(=O)c3ccc(Nc4nc5ccccc5n5nnnc45)cc3)CC2)c1C,31.6%,–
COc1ccc(CCNC(=O)c2ccc(NC(=O)CC3SC(N4CCCCC4)=NC3=O)cc2)cc1OC (stereo unspecified),-27.3%,–
COc1ccc(S(=O)(=O)NC(CC(=O)NCc2ccccc2OC)c2ccco2)cc1 (stereo unspecified),-22.8%,–
O=C(CN1CCN(Cc2ccccc2)CC1)NC(c1ccccc1)c1ccccc1,–,14.6 µM (active)
NS(=O)(=O)c1ccc(CNC(=O)c2cc(S(=O)(=O)N3CCOCC3)ccc2N2CCCC2)cc1,-10.3%,–

Structure (SMILES),"activity change, negative = growth inhibition",Potency
COc1ccccc1C(=O)N/C(=C/c1ccco1)C(=O)Nc1ccc(C(=O)O)cc1,9.19%,–
COc1cccc(C(=O)NCCS(=O)(=O)NCC2CCCO2)c1 (stereo unspecified),1.27%,–
CC(C)c1ccc(CC(=O)N2CCC2(C)C(=O)NS(=O)(=O)c2ccc(C(C)(C)C)cc2)cc1 (stereo unspecified),-11.2%,–
CC(=O)NNc1cc(=O)c2c(=O)n(C)c(=O)n(C)c2[nH]1,-1.94%,–
CCc1ccc(NC(=O)N2CCc3ccccc3C2)cc1,-21.3%,–
CCOC(=O)N1CCN(S(=O)(=O)c2ccc(OC)cc2)CC1,0.194%,–
N#CCSc1nc(-c2ccccc2)nc2ccc(F)cc12,–,inactive
Cc1[nH]c2ccccc2c1/C=N\NC(=O)Cn1nnc(-c2ccccc2)n1,-15.7%,–
COc1ccc(C(=O)n2nc(C)c(Br)c2C)cc1OC,-17.2%,–
O=C(COc1ccc2oc3c(c2c1)CCCC3)Nc1ccccn1,-1.19%,–
CC(=O)Nc1ccc(-c2csc(NC=C3C(=O)OC(C)(C)OC3=O)n2)cc1,-8.37%,–
Cn1cc(CN2CCCC(CO)C2)c(-c2ccc(Oc3ccccc3)cc2)n1 (stereo unspecified),-29.3%,–
CC(NC(=O)CN(C)S(=O)(=O)c1ccc(F)cc1)C1CC2CCC1C2 (stereo unspecified),-15.7%,–
Cc1cc(C(=O)COc2ccccc2Cl)c(C)n1C1CC1,–,13 µM (active)
Cc1ccc(C)c(NC2=NCC(=O)N2c2ccc3c(c2)OCCO3)c1,-1.47%,–
COc1ccc(CCNS(=O)(=O)c2ccc(F)cc2)cc1OC,-13.6%,–
CCOc1ccccc1NC(=O)CCc1ccc(C)o1,17%,–
CCOc1cc(/C=C2/N=C(c3ccc(C(C)(C)C)cc3)OC2=O)cc(Cl)c1OS(C)(=O)=O,–,18.4 µM (active)
CC(C)NC(=O)C(c1ccc(F)cc1)N(C(=O)CCC(=O)Nc1ccccn1)c1ccccc1F (stereo unspecified),3.64%,–
O=C1/C(=C/c2ccc3c(c2)OCO3)Oc2cc(OCC(=O)N3CC(O)C[C@H]3C(=O)O)ccc21 (stereo partly specified),-3.66%,–
CCN(CC)CCn1cnc2c1c(=O)n(CCOC(=O)c1cc(OC)c(OC)c(OC)c1)c(=O)n2C,3.53%,–
O=C(NCCc1cccc(F)c1)C1CCCN(c2nc3ccccc3s2)C1 (stereo unspecified),–,18.4 µM (active)

Structure (SMILES),"activity change, negative = growth inhibition",Potency
CCOC(=O)C1CCN(C(c2ccc(F)cc2)c2sc3nc(-c4ccco4)nn3c2O)CC1 (stereo unspecified),-0.823%,–
CCOc1ccc(S(=O)(=O)NCC2CCCO2)cc1 (stereo unspecified),14.8%,–
COc1nc(N(C)C)nc(N2CC(=O)N(CCNS(=O)(=O)c3ccc(C)cc3)C2=N)n1,17.4%,–
CCCCc1nc2cc(C(=O)NCCc3cnn(C)c3)ccc2o1,-21.1%,–
O=S(=O)(NCCc1ccncc1)c1ccccc1,–,inactive
O=C(O)c1ccccc1C(=O)Nc1nc(-c2ccccc2)cs1,1.16%,–
Nc1cc(C(=O)N2CCN(c3ccccc3Cl)CC2)ccc1N1CC2CC(C1)c1cccc(=O)n1C2 (stereo unspecified),-25.3%,–
CN(CC(=O)NCc1ccc(Cl)cc1)S(=O)(=O)c1cccs1,-1.91%,–
COc1cc(OC)c(NC(=O)Cc2ccc(-n3c(C)nc4cccnc43)cc2)cc1Cl,–,23.1 µM (active)
NC(=O)C1CCN(C(=O)c2cc(S(=O)(=O)N3CCN(c4ccccc4)CC3)ccc2Cl)CC1,–,10.3 µM (active)
COc1ccccc1CC(=O)Nc1ccc(S(=O)(=O)N2CCCC2)cc1,16%,–
Cc1cnc(C(=O)N2CCOc3ccc(CN4CCCC(C(=O)c5cccnc5)C4)cc3C2)[nH]1 (stereo unspecified),-10% [at 9.04 µM],–
COc1ccc(OC)c(NC(=O)C2CCCN2S(=O)(=O)c2ccc3c(c2)CC(C)N3C(C)=O)c1 (stereo unspecified),–,20.6 µM (active)
O=S(=O)(c1ccccc1)c1nc(-c2ccc(Cl)cc2Cl)oc1N1CCCCC1,–,14.6 µM (active)
CC(=O)N1c2ccc(S(=O)(=O)N3CCC(C(=O)NC4CCCCC4C)CC3)cc2CC1C (stereo unspecified),5.58%,–
O=C1Oc2ccccc2C(=O)/C1=C/c1ccccc1O,–,5.8 µM (active)
NC(CSC(c1ccccc1)(c1ccccc1)c1ccc(-c2ccccc2)cc1)C(=O)O (stereo unspecified),-28.2%,–
COc1cc(/C=C2/C(=O)NN(c3ccc(F)cc3)C2=O)cc([N+](=O)[O-])c1O,-6.31%,–
COc1ccc(Cc2nc(-c3ccccn3)no2)cc1OC,4.02%,–
Cc1ccc(-c2csc(NC(=O)C3=COCCO3)n2)cc1C,–,13 µM (active)
Cc1nc2scc(-c3cccs3)c2c(=O)n1N,0.389%,–
CC(NC(=O)c1cc(=O)[nH]c2ccccc12)c1ccc(F)cc1F (stereo unspecified),7.75%,–
